High-throughput results deposited in PubChem by Buhrlage Lab, Dana-Farber Cancer Institute and Novartis Institutes for BioMedical Research (Cambridge, Mass).
USP8 block: human USP8 deubiquitinase inhibition; inhibition, % at 20 µM; purified USP8, Ub-rhodamine cleavage fluorescence, 30 min; AID 1645853; actives 4.2% (n = 47,000); P40818
USP30 block: human USP30 deubiquitinase inhibition | inhibition, % at 25 µM | actives 5.3% (n = 47,000) | Q70CQ3 | AID 1645860 | purified USP30, Ub-rhodamine cleavage fluorescence
USP28 block: inhibitors of human USP28 deubiquitinase; purified USP28, Ub-rhodamine cleavage fluorescence, 30 min; inhibition, % at 25 µM; actives 3% (n = 47,000); AID 1645857
USP17 block: blocks human USP17 ubiquitin-rhodamine cleavage; purified USP17, Ub-rhodamine cleavage fluorescence, 3 h; inhibition, % at 50 µM; actives 6.5% (n = 47,000)
* marks the source's active call; other numbers are inactive results. Hits are enriched below; roughly 13% of the tested compounds scored in any of these assays. Cut-off read from the data, not from the text of the source: active = inhibition above about 30%; inactive = the rest.

How did Cc1cccc(NS(=O)(=O)c2cc3n(c2)CCN(C)C3=O)c1C do in these assays?
USP8 block: 0; USP30 block: -13; USP28 block: -1

What do the screens show for `Cc1nc(C(=O)N[C@@H](C)C(=O)NCc2ccc3c(c2)OCO3)cc2c1[nH]c1ccccc12`?
USP8 block: -26; USP30 block: 9; USP28 block: -5; USP17 block: 57*

Results for O=C(Nc1cccc(Cl)c1)c1[nH]nc2c1COc1ccccc1-2 ?
USP8 block: 75*; USP30 block: -72; USP28 block: -48; USP17 block: 29

How did O=C(NCCc1c[nH]c2ccccc12)C(=O)Nc1cccc2ncccc12 do in these assays?
USP8 block: 14; USP30 block: -29; USP28 block: -5; USP17 block: 42*

Results for COc1ccc2nc(Nc3ncc4c(n3)CCCC4=O)nc(C)c2c1 ?
USP8 block: 13; USP30 block: 52*; USP28 block: 13; USP17 block: 38*

Results for COc1ccc(CCn2cnc3scc(-c4ccccc4)c3c2=O)cc1OC ?
USP8 block: -5; USP30 block: -7; USP28 block: -6; USP17 block: -1

Results for O=C(CCc1ccccc1)N1CCN(c2nc3c(Cl)cccc3s2)CC1 ?
USP8 block: 16; USP30 block: 38*; USP28 block: 21; USP17 block: 26

Results for CC(=O)N1CCC2(CC1)CO[C@@H]([C@@]1(C)CC[C@H](O)C(C)(C)O1)C2 ?
USP8 block: -12; USP30 block: -15; USP28 block: -10; USP17 block: -1

How did COc1cccc(OC)c1C(=O)Nc1ccc2c(c1)CN(C(C)=O)CC2 do in these assays?
USP8 block: 9; USP30 block: 10; USP28 block: 4; USP17 block: 10

How did CC(=O)N1CC(=O)N(c2cccnc2)CC12CCN(Cc1ccco1)C2 (stereo unspecified) do in these assays?
USP8 block: -26; USP30 block: -35; USP28 block: -2; USP17 block: -8

Results for COc1cccc(NC(=O)CCn2c(=O)c3cccn3c3ccccc32)c1 ?
USP8 block: 5; USP30 block: -139; USP28 block: -19; USP17 block: -72

What do the screens show for `Cc1ccc(-c2c(C(=O)Nc3ccc(S(N)(=O)=O)cc3)oc(=O)c3ccccc23)cc1`?
USP8 block: 24; USP30 block: 23; USP28 block: -5; USP17 block: 57*

How did CC(C)Cn1c(=O)c2nscc2n(CC(=O)NCc2ccccc2)c1=O do in these assays?
USP8 block: 39*; USP30 block: -42; USP28 block: -4; USP17 block: 9

How did CC(C)N(Cc1cc(=O)[nH]c2ccccc12)C(=O)c1ccc(C(C)(C)C)cc1 do in these assays?
USP8 block: 5; USP30 block: 16; USP28 block: 34*; USP17 block: 6

Results for CC(=O)N1[C@@H](c2ccccc2)C[C@@]2(C)[C@@H](O)[C@@H](O)CCC[C@@H]12 ?
USP8 block: 0; USP17 block: 10

How did Cc1cc(O)c2c3c(c(O)c4c(c13)O[C@@H](C)C4(C)C)C(=O)C2=O do in these assays?
USP8 block: -140; USP30 block: 0; USP28 block: 31*; USP17 block: 83*

Results for CC(=O)c1sc(NC(=O)c2ccccc2-c2ccc(C(F)(F)F)cc2)nc1C ?
USP8 block: -8; USP30 block: 38*; USP28 block: 17; USP17 block: 64*

Results for CCCCN(C(=O)c1ccncc1)c1nc(-c2cc(OC)ccc2OC)cs1 ?
USP8 block: -11; USP30 block: 2; USP28 block: 0; USP17 block: 0

How did CC(=O)c1cccc(NC(=O)c2cc(-c3cccnc3)n[nH]2)c1 do in these assays?
USP8 block: 4; USP30 block: 86*; USP28 block: 91*; USP17 block: 78*

Results for Cc1cc(-c2nnc(C3CC3)o2)c(C)n1CC(=O)Nc1ccccc1 ?
USP8 block: 4; USP17 block: 2

Results for Nc1nc(OCc2ccccc2)c2[nH]c(/C=C/c3cccs3)nc2n1 ?
USP8 block: 72*; USP30 block: 84*; USP28 block: 67*; USP17 block: 17

Results for Cn1c(=O)c2c(SCC(=O)N3CCCC3)nc(-c3cccc(Cl)c3)nc2n(C)c1=O ?
USP8 block: 5; USP30 block: 19; USP28 block: -1; USP17 block: 0

What do the screens show for `O=c1c2cc([N+](=O)[O-])ccc2nc(CN2CCN(c3ncccn3)CC2)n1-c1ccccc1F`?
USP8 block: -127; USP30 block: 32*; USP28 block: 2; USP17 block: -7

How did Oc1ccc2c3c1[C@@H](O)C1OC1[C@]31Oc3cccc4c3[C@](C=C[C@@H]4O)(O2)O1 (stereo partly specified) do in these assays?
USP8 block: 3; USP30 block: -54; USP28 block: 4; USP17 block: 46*

Results for O=C(NCCn1ncc2c(=O)n(Cc3cccc(Cl)c3)cnc21)C1CC1 ?
USP8 block: 8; USP30 block: 9; USP28 block: 5; USP17 block: 3

Results for CSc1cccc(NC(=O)Cn2cnc3c(-c4ccc(F)cc4)nsc3c2=O)c1 ?
USP8 block: 19; USP30 block: 11; USP28 block: 5; USP17 block: 15

How did COc1ccccc1CNC(=O)CC1c2ncccc2C(=O)N1c1ccccc1 (stereo unspecified) do in these assays?
USP8 block: -10; USP30 block: -16; USP28 block: -9; USP17 block: -14

What do the screens show for `CCC(=O)Nc1nc2cc(NC(=O)Nc3ccccc3Cl)ccc2s1`?
USP8 block: 33*; USP30 block: 14; USP28 block: 3; USP17 block: 0

How did Cc1ccc(S(=O)(=O)N(C)C)cc1NC(=O)Cc1ccc(Cl)c(Cl)c1 do in these assays?
USP8 block: 5; USP30 block: 25; USP28 block: 93*; USP17 block: 14

Results for O=C1CC(c2ccccc2[N+](=O)[O-])c2ccccc2N1 (stereo unspecified) ?
USP8 block: 1; USP30 block: 21; USP28 block: 15; USP17 block: -3

How did FC(F)(F)c1cnc(/C=C/Nc2ccccc2Oc2ccccc2)c(Cl)c1 do in these assays?
USP8 block: 17; USP30 block: -16; USP28 block: -9; USP17 block: -1

How did Cc1ccc(CNC(=O)CCc2csc(NC(=O)c3ccc(=O)[nH]c3)n2)cc1 do in these assays?
USP8 block: -43; USP30 block: 33*; USP28 block: 23; USP17 block: -11

How did CC(C)=CCC[C@](C)(O)[C@H]1CC[C@]2(C)[C@@H]1CC[C@@H]1[C@@]3(C)CC[C@H](O)C(C)(C)[C@@H]3CC[C@]12C do in these assays?
USP8 block: 9; USP30 block: 5; USP28 block: 3; USP17 block: 22

How did COc1ccc(S(=O)(=O)NCC(C)(C)SCc2ccc(F)cc2)cc1 do in these assays?
USP8 block: 10; USP30 block: 31*; USP28 block: 8; USP17 block: 21

Results for NC(=O)C1(N2CCCCC2)CCN(CC(=O)Nc2cc(Cl)ccc2Cl)CC1 ?
USP8 block: 15; USP30 block: 30*; USP28 block: 6; USP17 block: 12
